This is a sample that favours compounds with a hit; in the whole collection about 1.4% have one here.
Mtb MenB inh: inhibitors of Mycobacterium tuberculosis MenB enzyme | inhibition, % (no concentration beside the values) | MenB enzyme assay, absorbance read-out | 100,000 compounds, 0.43% hits | P9WNP5; in the data active = inhibition above about 21%, passing the limit was not always enough
AID504770: growth inhibitors of E. coli YBA685 in a screen for V. cholerae RctB (chromosome II replication) inhibitors. E. coli YBA685 rctB-dependent plasmid, OD600 growth, 3 h; stronger effect = lower value. z-score (concentration not given with the values). 130,000 compounds, 0.27% hits. AID 504770; in the data active = z-score below about -2, passing the limit was not always enough
MbtI inh: inhibitors of Mycobacterium tuberculosis siderophore enzyme MbtI; P9WFX0; 100,000 compounds, 0.89% hits; purified MbtI enzyme, fluorescence intensity read-out; inhibition, % (concentration not given with the values); in the data active = inhibition mostly above about 56%, no sharp cut-off; inactive = mostly below about 77%
Target sequence (P9WFX0 whole entry, looked up): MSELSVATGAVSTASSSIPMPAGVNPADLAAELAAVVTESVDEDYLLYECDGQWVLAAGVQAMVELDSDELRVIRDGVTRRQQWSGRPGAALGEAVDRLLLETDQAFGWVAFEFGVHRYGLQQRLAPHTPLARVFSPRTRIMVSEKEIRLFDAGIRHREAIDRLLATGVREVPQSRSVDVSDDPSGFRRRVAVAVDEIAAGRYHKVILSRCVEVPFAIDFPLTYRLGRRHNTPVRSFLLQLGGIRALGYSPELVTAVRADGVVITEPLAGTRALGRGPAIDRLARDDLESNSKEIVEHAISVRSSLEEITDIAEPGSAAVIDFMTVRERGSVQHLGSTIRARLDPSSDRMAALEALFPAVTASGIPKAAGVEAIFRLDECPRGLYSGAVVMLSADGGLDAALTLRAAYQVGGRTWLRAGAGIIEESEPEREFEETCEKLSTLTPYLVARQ
Polio RdRp inh: inhibitors of poliovirus RNA polymerase binding and polymerization | P03300 | poliovirus polymerase elongation, fluorescence polarization; stronger effect = lower value | % elongation, % (compound at 16.7 µg/mL) | 150,000 compounds, 0.66% hits | AID 588519; in the data active = % elongation below about 90%
* marks the source's active call; other numbers are inactive results; i = inactive; x = no result shown.

SMILES	Mtb MenB inh	AID504770	MbtI inh	Polio RdRp inh
O=C(OCCOc1ccc(Br)cc1)c1cccs1	7	-0.6	5	104
Nc1nc(N)c2[nH]c(-c3ccccc3)nc2n1	-27	1.2	99	68*
C/C(C/C(C)=C1/SC(=S)NC1=O)=C1\SC(=S)NC1=O	-54	-0.35	81*	102
O=C(O)COc1ccc2nsnc2c1	-51	-0.5	90	103
S=c1[nH]c2ccc(Cl)cc2[nH]1	-23	-0.55	82*	103
CCC(C)(C)C1CCC(=NNc2ccccn2)CC1 (stereo not drawn)	-34	-1.1	49	108
c1ccc(-c2nc3ccccn3c2NCC2CCCO2)cc1 (stereo not drawn)	-5	-0.75	-117	102
CCCCNc1nc2ccccc2n1CC(=O)N1CCc2ccccc21	-25	-0.7	-15	103
NC(=O)CSc1nc(-c2ccccc2)cs1	11	-0.85	7	99
Cc1csc(=O)n1CCSc1nnc(-c2cccs2)n1-c1ccccc1	-1	-0.4	1	103
S=c1[nH]c2ccccc2n1C1CCCCC1	-14	0.3	98*	100
COC(=O)C1CCN(C(=O)Cc2ccc(C)cc2)CC1	-9	-0.4	-1	83*
Cc1cc(C)nc(SCC2=NC(C)(C)Cc3ccccc32)n1	x	-0.1	x	x
O=C(O)c1ccc2c(c1)CCCN2	x	0.75	x	x
COc1cccc(NC(=O)CSc2ncc3c(n2)-c2ccccc2N(C)S3(=O)=O)c1	-18	0.05	5	102
Cc1cc(=S)nc(C(C)C)[nH]1	-53	-3.5	91*	100
CN1CCC2(CC1)N=C(c1ccccc1)C(=S)N2	-23	-0.35	15	101
Cn1nc(-c2ccc(F)cc2)nc2c(=O)n(C)c(=O)nc1-2	-17	-0.5	31	36*
CCOC(=O)c1c(C)oc2c1c(CN1CCN(c3ccccc3F)CC1)c(O)c1ccccc12	-15	-1.3	4	102
O=c1oc(-c2cc3ccccc3s2)ns1	-19	-0.25	x	85*
CCCc1cc(=O)oc2cc(O)cc(O)c12	x	-0.85	x	x
O=C(OCc1ccccc1)N1CCOCCN(C(=O)OCc2ccccc2)CCOCC1	-20	-0.1	-24	100
COC(=O)c1cc(C)sc1N	8	-1.6	95*	100
COC(=O)c1c(NC(=O)CCCOc2ccc(C)cc2)sc2c1C(C(=O)OC)CC2 (stereo not drawn)	x	x	x	71*
CCS(=O)(=O)c1ccc2oc(SCC(=O)CSc3nc4cc(S(=O)(=O)CC)ccc4o3)nc2c1	45*	0.3	8	110
SMILES	Mtb MenB inh	AID504770	MbtI inh	Polio RdRp inh
O=C1c2ccccc2NC2(C(=O)Nc3ccccc32)N1CCOc1ccccc1 (stereo not drawn)	-16	-0.25	89	98
N/C(=N/O)c1ccccc1N	42*	-1.5	26	102
S=C(S)N1CCCC1	-60	-3.5*	96*	108
CC(O)c1nc2ccccc2s1 (stereo not drawn)	-23	-0.55	9	100
CCNc1nc(NCC)nc(N(C)N)n1	32*	-0.35	-17	101
C#CCSc1n[nH]c(-c2ccccc2)n1	-14	0.6	83*	102
c1ccc(OCc2nnc3n2N=C(c2ccccc2)CS3)cc1	-41	-0.3	84*	93
CS/C(=N\S(=O)(=O)c1ccc(C)cc1)N1CCN(C(=O)c2cccs2)CC1	-12	0.3	-3	108
Cc1ccccc1N1CC(c2nnc(NC(=O)c3ccco3)s2)CC1=O (stereo not drawn)	x	x	x	82*
COc1ccc(S(=O)(=O)N2CCCC2C(=O)Nc2c(C)n(C)n(-c3ccccc3)c2=O)cc1 (stereo not drawn)	-14	-1	-9	101
COCCN1C(=O)C=CC1=O	x	-3.5*	62*	100
CN1CC(=O)NC(=O)C1	-4	-0.15	32	84*
CN1CCN(S(=O)(=O)c2ccccc2C(F)(F)F)CC1	-13	-0.3	4	89*
Cc1oc(-c2ccc(C(=O)NCCN3CCOCC3)cc2)nc1CSc1ccccc1	-17	1.1	11	100
Nc1cc(=O)[nH]c(SCC(=O)Nc2ccccc2)n1	-12	-0.8	0	100
COc1ccc(C2CCCCCN2C(=O)Nc2ccccc2)cc1 (stereo not drawn)	-10	0	-4	102
N#C/C(=C(/O)C1CC1)c1nc2ccccc2s1	x	-0.95	92*	101
NCCn1ccc2ccccc21	-18	-0.45	6	99
CC1(C)N=C(c2ccccc2)C(=S)N1C(=O)c1ccccc1	-19	0	57*	98

Assay outcomes: PubChem, ICCB-Longwood Screening Facility, Harvard Medical School
